Results taken from PubChem BioAssay.
The source made the active and inactive calls.

What was measured:
[1] = binders of probe aFSTL3 on microarray, primary screen, stem cell growth factor project, biochemical, small-molecule microarray, fluorescence 635/667 (AID 1064); details: higher = more signal;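 further: measures binding of the biotinylated anti-FSTL3 antibody to printed compounds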
[2] = binders from COS7 lysate, DM2A8 probe, primary screen, torsin A project, cell lysate, small-molecule microarray, fluorescence 635/667 (AID 1065); details: higher = more signal, COS7 lysate expressing mutant human TOR1A
[3] = binders of probe aFGF2 on microarray, primary screen, stem cell growth factor project, biochemical, small-molecule microarray, fluorescence 635/667 (AID 1067); details: higher = more signal;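 further: measures binding of biotinylated aFGF2 protein to printed compounds on slides; z-score merges feature fluorescence and signal-to-noise across triplicate slides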
[4] = binders of probe aFGF10 on microarray, primary screen, stem cell growth factor project, biochemical, small-molecule microarray, fluorescence 635/667 (AID 1071); details: higher = more signal;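 further: score merges 667 nm spot intensity and signal to noise from triplicate slides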
[5] = target: Neurogenic locus notch homolog protein 2 (Homo sapiens) (UniProt Q04721); experiment: Notch2 binders on small-molecule microarrays, primary screen, biochemical, small-molecule microarray, 635 nm fluorescence, stem cell growth factors (AID 1073); details: Notch2 binding, higher = more signal
Chain of Neurogenic locus notch homolog protein 2 (Homo sapiens) (Q04721 whole entry, looked up, canonical isoform): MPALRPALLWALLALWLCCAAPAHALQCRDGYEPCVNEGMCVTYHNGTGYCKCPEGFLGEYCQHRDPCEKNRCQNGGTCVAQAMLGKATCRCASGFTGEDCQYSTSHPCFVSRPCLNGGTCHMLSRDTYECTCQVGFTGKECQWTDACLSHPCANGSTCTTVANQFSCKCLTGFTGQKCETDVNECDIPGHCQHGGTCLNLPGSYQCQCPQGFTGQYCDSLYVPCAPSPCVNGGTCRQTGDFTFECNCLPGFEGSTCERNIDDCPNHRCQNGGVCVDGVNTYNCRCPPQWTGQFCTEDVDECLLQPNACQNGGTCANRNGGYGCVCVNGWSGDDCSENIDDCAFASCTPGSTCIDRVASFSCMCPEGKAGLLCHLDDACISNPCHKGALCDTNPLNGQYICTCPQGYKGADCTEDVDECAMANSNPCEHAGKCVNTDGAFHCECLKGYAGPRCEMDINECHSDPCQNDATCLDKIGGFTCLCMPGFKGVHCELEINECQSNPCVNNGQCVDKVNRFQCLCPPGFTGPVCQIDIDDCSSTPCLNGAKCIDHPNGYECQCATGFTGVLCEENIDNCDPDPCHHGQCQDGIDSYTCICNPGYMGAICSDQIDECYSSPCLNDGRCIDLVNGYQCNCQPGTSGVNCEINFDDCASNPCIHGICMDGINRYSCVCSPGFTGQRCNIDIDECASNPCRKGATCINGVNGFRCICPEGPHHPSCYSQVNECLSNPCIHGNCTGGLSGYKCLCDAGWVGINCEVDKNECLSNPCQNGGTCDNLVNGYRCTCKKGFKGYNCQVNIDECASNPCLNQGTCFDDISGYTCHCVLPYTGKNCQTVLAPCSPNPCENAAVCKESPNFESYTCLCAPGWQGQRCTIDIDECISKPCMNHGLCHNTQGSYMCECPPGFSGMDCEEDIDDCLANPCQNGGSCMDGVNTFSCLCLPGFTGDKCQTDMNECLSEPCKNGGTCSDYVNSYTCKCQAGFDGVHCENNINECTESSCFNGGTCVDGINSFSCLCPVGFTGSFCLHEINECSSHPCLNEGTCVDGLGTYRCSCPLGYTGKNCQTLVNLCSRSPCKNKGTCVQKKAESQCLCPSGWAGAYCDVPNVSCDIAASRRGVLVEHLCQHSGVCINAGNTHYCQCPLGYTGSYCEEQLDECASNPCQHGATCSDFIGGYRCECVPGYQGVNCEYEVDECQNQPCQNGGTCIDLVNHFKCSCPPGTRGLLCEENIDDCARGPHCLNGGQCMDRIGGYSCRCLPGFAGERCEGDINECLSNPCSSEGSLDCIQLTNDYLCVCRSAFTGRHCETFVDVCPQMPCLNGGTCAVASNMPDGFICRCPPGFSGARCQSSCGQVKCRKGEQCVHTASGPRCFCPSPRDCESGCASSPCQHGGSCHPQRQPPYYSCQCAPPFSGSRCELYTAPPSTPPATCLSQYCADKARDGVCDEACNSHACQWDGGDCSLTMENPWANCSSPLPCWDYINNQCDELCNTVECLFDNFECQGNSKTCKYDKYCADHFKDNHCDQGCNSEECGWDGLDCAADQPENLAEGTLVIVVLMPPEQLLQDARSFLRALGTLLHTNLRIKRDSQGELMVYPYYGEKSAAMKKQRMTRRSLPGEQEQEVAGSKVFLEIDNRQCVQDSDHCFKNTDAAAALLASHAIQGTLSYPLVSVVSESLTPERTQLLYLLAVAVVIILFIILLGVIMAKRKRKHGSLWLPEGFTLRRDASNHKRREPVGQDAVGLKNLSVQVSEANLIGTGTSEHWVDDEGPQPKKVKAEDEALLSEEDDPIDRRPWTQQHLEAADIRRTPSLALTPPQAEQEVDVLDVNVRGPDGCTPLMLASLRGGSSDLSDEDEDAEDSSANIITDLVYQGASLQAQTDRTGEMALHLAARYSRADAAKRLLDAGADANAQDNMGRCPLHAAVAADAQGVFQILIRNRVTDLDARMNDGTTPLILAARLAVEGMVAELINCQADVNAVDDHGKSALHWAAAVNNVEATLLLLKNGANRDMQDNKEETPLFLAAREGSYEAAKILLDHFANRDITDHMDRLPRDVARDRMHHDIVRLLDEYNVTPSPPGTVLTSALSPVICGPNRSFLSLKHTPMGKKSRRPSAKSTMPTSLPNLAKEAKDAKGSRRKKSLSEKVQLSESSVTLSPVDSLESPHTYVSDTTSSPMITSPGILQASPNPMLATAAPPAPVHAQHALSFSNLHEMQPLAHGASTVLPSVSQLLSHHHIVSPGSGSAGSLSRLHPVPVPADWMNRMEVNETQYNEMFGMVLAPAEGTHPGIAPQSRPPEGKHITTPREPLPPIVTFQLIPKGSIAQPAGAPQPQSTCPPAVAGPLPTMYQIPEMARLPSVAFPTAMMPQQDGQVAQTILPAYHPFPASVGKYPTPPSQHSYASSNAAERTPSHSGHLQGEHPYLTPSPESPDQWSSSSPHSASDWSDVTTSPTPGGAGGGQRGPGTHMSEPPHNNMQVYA

[6] = target: Pro-neuregulin-1, membrane-bound isoform (Homo sapiens) (UniProt Q02297); experiment: NRG1 binders on small-molecule microarrays, primary screen, psychiatric disease protein project, biochemical, small-molecule microarray, fluorescence 635/667 (AID 1075); details: NRG1 binding, 635 nm fluorescence, higher = more signal;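 further: score combines 667 nm spot fluorescence with signal to noise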
Chain of Pro-neuregulin-1, membrane-bound isoform (Homo sapiens) (Q02297 whole entry, looked up, the tested form may be a part, canonical isoform): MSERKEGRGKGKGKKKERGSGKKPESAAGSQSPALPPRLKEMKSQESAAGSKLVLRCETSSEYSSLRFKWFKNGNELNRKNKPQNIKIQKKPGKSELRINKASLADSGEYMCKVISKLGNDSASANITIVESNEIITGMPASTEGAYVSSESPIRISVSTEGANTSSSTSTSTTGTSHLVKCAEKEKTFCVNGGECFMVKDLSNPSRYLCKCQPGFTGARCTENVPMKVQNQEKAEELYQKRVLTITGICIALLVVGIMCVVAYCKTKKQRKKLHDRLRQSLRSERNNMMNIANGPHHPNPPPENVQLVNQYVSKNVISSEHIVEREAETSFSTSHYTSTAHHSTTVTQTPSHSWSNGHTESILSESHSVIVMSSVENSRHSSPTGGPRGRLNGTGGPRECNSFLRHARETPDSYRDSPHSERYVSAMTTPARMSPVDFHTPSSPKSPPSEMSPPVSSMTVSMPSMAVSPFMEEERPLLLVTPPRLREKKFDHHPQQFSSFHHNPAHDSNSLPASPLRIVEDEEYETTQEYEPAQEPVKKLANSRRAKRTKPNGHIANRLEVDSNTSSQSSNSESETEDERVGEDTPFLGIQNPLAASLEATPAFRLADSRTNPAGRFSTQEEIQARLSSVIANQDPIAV

[7] = tested on: Neuregulin-1 EGF-like domain; experiment: binders of neuregulin-1 EGF-like domain, primary screen, biochemical, small-molecule microarray, 635 nm fluorescence (AID 1081); details: small-molecule microarray binding, higher = more signal;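 further: binding of the protein to compounds printed on small-molecule microarray slides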
[8] = FRG1 promoter luciferase signal modulators, primary screen, FRG1 inhibition for FSHD, cell-based, C2C12 myotubes, firefly/Renilla luciferase, luminescence (AID 1084); details: higher = more signal, called active from +8 up or from −8 down
[9] = binders of probe aFST on microarray, primary screen, stem cell growth factor project, biochemical, small-molecule microarray, fluorescence 635/667 (AID 1086); details: higher = more signal;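 further: score merges 667 nm fluorescence with signal-to-noise of each printed compound spot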
[10] = binders of probe aHhip on microarray, primary screen, stem cell growth factor project, biochemical, small-molecule microarray, fluorescence 635/667 (AID 1087); details: higher = more signal;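 further: score merges spot fluorescence at 667nm with spot signal to noise ratio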

SMILES	composite z-score [1]	composite z-score [2]	composite z-score [3]	composite z-score [4]	composite z-score [5]	composite z-score [6]	composite z-score [7]	z-score [8]	composite z-score [9]	composite z-score [10]
CN1C(=O)C2C=CC(C(O)C=Cc3ccc([N+](=O)[O-])cc3)N(N3CCCCC3)C2C1=O (stereo not given)	1.79	1.62	0.556	1.11	1.69	1.69	0.932	4.21 (inactive)	2.23	0.217
C=CCC(OC(C)=O)[C@@H]1[C@@H](N(Cc2cc3ccccc3o2)C(=O)c2ccc(-c3ccccc3)cc2)c2cc(OCCCO)ccc2N1C(=O)Cc1ccc2ccccc2c1 (stereo not given in full)	0.179	-0.499	-0.0428	0.101	-0.14	-0.0892	-0.5	-1.28 (inactive)	0.261	0.17
C=C[C@H](OC)[C@@H](OC(=O)Nc1ccc(SC)cc1)c1ccc(OCCO)cc1	0.0168	0.594	-0.0307	0.778	-0.21	0.121	1.41	5.3 (inactive)	-0.0503	-0.249
CC(C)C(O)C1C=CC2C(=O)N(C)C(=O)C2N1N1CCCCC1 (stereo not given)	-0.201	-0.145	-0.0412	0.651	1.51	0.856	1.24	0.554 (inactive)	0.772	-0.0391
CC(=O)NCCCC[C@@H]1NC(=O)[C@@H]2C[C@H](C(=O)NCc3ccc(F)cc3)[C@H](c3ccc(O)cc3)N2C1=O	0.114	0.798	0.0377	0.639	-0.326	0.772	1.47	-0.0693 (inactive)	-0.21	-0.0994
COC(=O)[C@@]1(Cc2ccc(F)cc2)[C@H]2c3cc(C(=O)N(C)C)n(CCCNc4ccc(C(F)(F)F)cc4Cl)c3C[C@H]2CN1C(=O)c1ccccc1	0.785	0.34	0.311	0.754	1.75	1.16	1.27	0.452 (inactive)	1.55	-0.114
CCCC[C@H]1C[C@@H]1[C@@H]1N(P(=O)(c2ccccc2)c2ccccc2)[C@](CO)(c2ccccc2)CC12CC2	0.488	-0.363	0.0231	0.106	1.44	0.936	1.05	0.273 (inactive)	1.03	0.235
CN1C(=O)C2C=CC(C(O)C(C)(C)C)N(Nc3ccccc3)C2C1=O (stereo not given)	0.207	-0.565	-0.14	-0.181	0.0262	1.4	0.291	-0.269 (inactive)	0.0082	-0.173
CN(C)CCCCNC(=O)[C@@H]1C[C@@H]2C(=O)N[C@@H](CCCCN)C(=O)N2[C@@H]1c1cccc(OCCO)c1	1.24	-0.719	-0.138	-0.347	-0.573	2.07	1.3	3.31 (inactive)	0.145	0.424
O=C1c2ccccc2[C@](Cc2ccccc2I)(C(=O)O)[C@H](c2ccc(CO)cc2)N1Cc1ccccc1C(F)(F)F	-0.897	0.17	-0.21	-0.278	0.304	1.62	1.26	-0.524 (inactive)	-0.0423	-0.312
COCCn1c(C(=O)N2CCCC2)cc2c1C[C@H]1CN(C(=O)c3ccccc3)[C@@](Cc3ccc(OC)cc3)(C(=O)OC)[C@@H]21	1.42	1.86	0.264	0.43	1.64	2.12	0.905	-1.1 (inactive)	0.602	-0.0994
COc1ccc(C#Cc2ccc3c(c2)[C@]2(C(=O)N3)[C@H](C(=O)N3CCc4cc(OC)c(OC)cc4C3)[C@H]3C(=O)O[C@H](c4ccccc4)[C@H](c4ccccc4)N3[C@@H]2c2ccc(OCCO)cc2)cc1	-0.304	0.487	0.0019	0.817	1.32	0.213	1.2	0.239 (inactive)	0.35	0.314
O=[N+]([O-])c1ccc(C[n+]2ccc(CCCO)cc2)o1	0.138	0.218	0.0609	0.758	1.53	0.856	1.29	0.472 (inactive)	0.181	0.251
CCCNC(=O)[C@@]1(C)c2ccccc2C(=O)N(Cc2ccc(OC(F)(F)F)cc2)[C@H]1c1ccc(CO)cc1	0.29	-0.0811	0.015	-0.387	-0.321	1.2	1.3	-3.98 (inactive)	-0.337	0.28
CN1C(=O)C2C(C1=O)C1C=C(c3ccc(CO)cc3)C2C(C2CC2)N1Cc1cc2c(cc1Br)OCO2 (stereo not given)	-0.0526	1.44	-0.0171	0.561	1.61	1.46	1.24	-4.12 (inactive)	0.917	-0.127
CCCCC(=C=CC[C@H](O)c1ccccc1OCCO)C[C@H](O)c1cc(Cl)cc(Cl)c1O	-0.114	-0.257	-0.0628	0.583	0.151	0.371	1.1	-2.37 (inactive)	0.0025	-0.226
